About 79,000 compounds went through this panel and 15% of them were active in at least one assay; those are over-represented in the sample as a whole. Unmarked numbers belong to inactive results. Activity calls are given as the source filed them. Rule as the data show it: active = growth inhibition above about 70%; inactive = the rest.
What was measured:
[1] = NCI Yeast Anticancer Drug Screen. Data for the rad50 strain (AID 155);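 also: 0% = growth of vehicle-only cultures of the same strain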; settings: S. cerevisiae rad50 strain growth inhibition, active compounds read high
Outline: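 Inhibition values express reduced yeast growth in compound-treated cultures relative to vehicle-treated controls.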

[2] = NCI Yeast Anticancer Drug Screen. Data for the mec2-1 strain (AID 157); settings: S. cerevisiae mec2-1 strain, active compounds read high
Outline: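 mec2-1 yeast strain, carrying an alteration in DNA damage repair or cell cycle control, was exposed to compounds; growth inhibition was measured relative to vehicle-treated controls.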

[3] = NCI Yeast Anticancer Drug Screen. Data for the sgs1 mgt1 strain (AID 161);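 also: 0% = growth of cultures given vehicle only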; settings: S. cerevisiae sgs1 mgt1 strain, active compounds read high
Outline: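 Percent growth inhibition was derived by comparing compound-exposed mutant yeast with vehicle-exposed cultures. The strain carries alterations in DNA damage repair.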

[4] = NCI Yeast Anticancer Drug Screen. Data for the cln2 rad14 strain (AID 165);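 also: 0% = growth equal to vehicle treated cultures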; settings: S. cerevisiae cln2 rad14 strain, active compounds read high
Outline: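 Yeast carrying cln2 and rad14 alterations (cell cycle control and DNA damage repair) were exposed to compounds. Growth inhibition was measured against vehicle-treated controls.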

[5] = NCI Yeast Anticancer Drug Screen. Data for the bub3 strain (AID 167); settings: S. cerevisiae bub3 mutant strain, active compounds read high
Outline: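 Steps: expose the mutant yeast strain to compound; grow alongside vehicle-treated cultures; measure growth; express inhibition against the vehicle cultures.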

[6] = NCI Yeast Anticancer Drug Screen. Data for the mlh1 rad18 strain (AID 175); settings: S. cerevisiae mlh1 rad18 strain growth inhibition, active compounds read high
Outline: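 Growth inhibition of the yeast strain was measured after compound exposure and expressed relative to vehicle-treated controls. The strain carries defined defects in DNA damage repair.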

[7] = at 5.0 µM (retest, dose inferred, filed as 0.5)
[8] = at 50.0 µM (retest, dose inferred, filed as 5.0)

| SMILES | growth inhibition [1, 7] | growth inhibition [1, 8] | growth inhibition ([1]; at 50.0 µM) | growth inhibition [2, 7] | growth inhibition [2, 8] | growth inhibition ([2]; at 50.0 µM) | growth inhibition [3, 7] | growth inhibition [3, 8] | growth inhibition ([3]; at 50.0 µM) | growth inhibition [4, 7] | growth inhibition [4, 8] | growth inhibition ([4]; at 50.0 µM) | growth inhibition [5, 7] | growth inhibition [5, 8] | growth inhibition ([5]; at 50.0 µM) | growth inhibition [6, 7] | growth inhibition [6, 8] | growth inhibition ([6]; at 50.0 µM) |
| --- | --- | --- | --- | --- | --- | --- | --- | --- | --- | --- | --- | --- | --- | --- | --- | --- | --- | --- |
| CC1(C)C/C(=N/NC(N)=S)C(=NO)/C(=N\NC(N)=S)C1 | 6% | 60% | 75% (active) | 2% | 40% | 62% | 9% | 61% | 77.4% (active) | -13% | 27% | 23.4% | 0% | 34% | 76.8% (active) | 2% | 59% | 74.5% (active) |
| C/C(=N/NC(N)=O)c1ccc(Cl)s1 | 0% | -1% | 12.9% | 23% | -3% | 5% | -1% | 0% | -4.35% | -8% | -3% | 52.9% | -2% | -7% | 9.4% | -5% | -1% | 1.6% |
| CC(C)/C(Cl)=N\OC(=O)Nc1cccc(F)c1 | 14% | 65% | -5.85% | -7% | 45% | 63% | -6% | 96% (active) | 82.9% (active) | 41% | 28% | 25.9% | -13% | 82% (active) | 69.7% | -3% | 28% | 50.8% |
| CSc1ncnc2nn(C3OC(COC(=O)c4ccccc4)C(OC(=O)c4ccccc4)C3OC(=O)c3ccccc3)nc12 (configuration not stated) | -16% | -1% | -14.8% | -1% | -6% | 17.9% | -6% | 1% | -13.6% | -1% | -9% | 40.3% | -3% | 3% | -11.2% | -5% | -3% | 15.2% |
| N#C/C(=C/c1cc(I)cc(I)c1O)C(N)=O | 42% | 87% (active) | 79.8% (active) | 39% | 92% (active) | 58.6% | 69% | 97% (active) | 78.8% (active) | 41% | 90% (active) | 61.2% | 44% | 96% (active) | 80.2% (active) | 66% | 97% (active) | 71.2% (active) |
| Cc1ccc(/[N+]([O-])=C/c2ccccc2)cc1 | -2% | -23% | 98.2% (active) | 4% | -17% | 99.2% (active) | -13% | -2% | 95.7% (active) | -46% | -25% | 52.8% | -12% | 13% | 99% (active) | -27% | -20% | 79.2% (active) |
| Oc1ccc2c(c1O)/C(=C/C=NCC1(O)OCC(O)C(O)C1O)C=N2 (configuration not stated) | 2% | -7% | 67.3% | 5% | -7% | 67.4% | 4% | 1% | 88.4% (active) | 0% | -9% | 83.5% (active) | 2% | -3% | 48.3% | 2% | -2% | 77% (active) |
| CCCC(CC)c1cc(O)c(O)cc1C(CC)CCC (configuration not stated) | 1% | 56% | 73% (active) | -18% | 33% | 69.5% | 9% | 29% | 43.9% | -5% | 70% (active) | 79.8% (active) | -9% | 54% | 65.8% | 6% | 62% | 77.8% (active) |
| CC(CO)(CO)Cc1ccccc1 | 1% | -6% | 96.5% (active) | -2% | 6% | 97.9% (active) | 0% | -5% | 80.5% (active) | -3% | -4% | 92.3% (active) | -1% | 1% | 94% (active) | 2% | -3% | 93.2% (active) |

From PubChem BioAssay (NCI)
